The text below walks through data of PubChem BioAssay (EPA / NIEHS).

Results filed as inconclusive are left out. Active and inactive are the calls of the source. The calls were made as follows, unless noted: active = hit-call score of the fitted dose curve at least 0.9, where 1 is the maximum; inactive = score below 0.9.

In assay [1] the target is Peroxisome proliferator-activated receptor gamma (Homo sapiens) (UniProt P37231). Nature of the assay: OT_PPARg_PPARgSRC1_0480: Odyssey Thera (OT) 8-hour Protein-Complementation Assay for Peroxisome Proliferator-activated Receptor Gamma / SRC-1 Co-activator (AID 2283387; active = hit-call score of the fitted dose curve at least 0.9, where 1 is the maximum). The gist of the method: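 Split-YFP (IFP1/IFP2) PPARg/SRC-1 reporter, HEK293T, 37 °C, 5% CO2; 8 h compound; formaldehyde fix + Draq5; high-content imaging, N/C ratio, ≥350 cells/image, positive direction vs DMSO.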
Chain of Peroxisome proliferator-activated receptor gamma (Homo sapiens) (P37231 whole entry, looked up): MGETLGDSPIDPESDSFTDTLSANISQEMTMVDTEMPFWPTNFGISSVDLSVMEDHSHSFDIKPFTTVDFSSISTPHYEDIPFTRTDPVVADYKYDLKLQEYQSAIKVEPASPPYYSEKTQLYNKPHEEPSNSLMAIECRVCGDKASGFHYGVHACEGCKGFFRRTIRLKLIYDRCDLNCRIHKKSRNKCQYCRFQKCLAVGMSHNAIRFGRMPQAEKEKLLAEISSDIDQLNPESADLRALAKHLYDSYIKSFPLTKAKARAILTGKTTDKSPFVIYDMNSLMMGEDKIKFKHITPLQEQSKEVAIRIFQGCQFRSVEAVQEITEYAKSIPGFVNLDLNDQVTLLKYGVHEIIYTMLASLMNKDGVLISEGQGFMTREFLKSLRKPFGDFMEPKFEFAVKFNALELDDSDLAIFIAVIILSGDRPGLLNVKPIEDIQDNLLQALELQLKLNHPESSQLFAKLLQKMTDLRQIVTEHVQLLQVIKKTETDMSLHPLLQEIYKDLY

Assay [2] has the same target. Nature of the assay: OT_PPARg_PPARgSRC1_1440: Odyssey Thera (OT) 24-hour Protein-Complementation Assay for Peroxisome Proliferator-activated Receptor Gamma/ SRC-1 Co-activator (AID 2283388; active = hit-call score of the fitted dose curve at least 0.9, where 1 is the maximum). The gist of the method:
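HEK293T cells transiently transfected with PPARg and SRC-1 fused via (Gly4Ser)2 linker to split Venus YFP fragments (IFP1/IFP2) were dosed 24 h; fixed, Draq5-stained, imaged at 488/635 nm; nuclear/cytoplasmic fluorescence ratio scored versus DMSO baseline, gain-of-signal.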

A short description of assay [3]: CEETOX_H295R_11DCORT: CeeTox H295R High-throughput Steroidogenesis Assay for 11-Deoxycortisol (11DCORT) (AID 2283432). To be noted: actives raise or lower the signal. The gist of the method:
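Steroidogenesis in human H295R cells: 48 h chemical exposure after forskolin priming, 11-deoxycortisol measured by LC-MS/MS.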

Assay [4] can be described thus: CEETOX_H295R_OHPREG: CeeTox H295R High-throughput Steroidogenesis Assay for OH-Pregnenolone (OHPREG) (AID 2283434). To be noted: actives raise or lower the signal. The gist of the method:
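H295R, 10 uM forskolin pre-stim 48 h; test chemical 48 h, 0.1% DMSO final. MTBE extraction, reverse-phase C18 HPLC-ESI+ MS/MS of medium. Gain/loss vs DMSO; viability by MTT in same wells.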

The nature of assay [5]: CEETOX_H295R_OHPROG: CeeTox H295R High-throughput Steroidogenesis Assay for OH-Progesterone (OHPROG) (AID 2283435).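 As to AC50: 17alpha-hydroxyprogesterone secreted into medium measured by HPLC-MS/MS.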 To be noted: actives raise or lower the signal. The gist of the method:
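Medium steroid levels read by LC-MS/MS after 48 h chemical treatment (0.1% DMSO) of human adrenal H295R cells that had been forskolin-primed (10 uM, 48 h). Gain or loss fitted against DMSO; MTT cytotoxicity checked per well.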

A short description of assay [6]: CEETOX_H295R_CORTIC: CeeTox H295R High-throughput Steroidogenesis Assay for Corticosterone (CORTIC) (AID 2283437).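 Also: corticosterone secreted into medium quantified by mass spectrometry.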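 As to AC50: human H295R adrenal cells prestimulated with forskolin before chemical exposure.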 To be noted: actives raise or lower the signal. The gist of the method:
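48 h forskolin (10 uM) prestim, then 48 h chemical exposure, final DMSO 0.1%. Readout: corticosterone in medium by LC-MS/MS after MTBE extraction. Gain/loss fit vs DMSO; MTT viability in same wells.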

A short description of assay [7]: CEETOX_H295R_CORTISOL: CeeTox H295R High-throughput Steroidogenesis Assay for Cortisol (AID 2283438).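 Also: cortisol secreted into medium quantified by LC-MS/MS.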 To be noted: actives raise or lower the signal. The gist of the method: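 Cortisol measured by HPLC-MS/MS after MTBE extraction of medium from H295R cells exposed 48 h to chemical (0.1% DMSO), following 48 h prestimulation with 10 uM forskolin. Viability assessed by MTT in the same wells.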

Assay [8] is described as follows: CEETOX_H295R_DOC: CeeTox H295R High-throughput Steroidogenesis Assay for DOC (AID 2283439). The following applies: actives raise or lower the signal. The method, boiled down: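 11-Deoxycorticosterone quantified in medium by MTBE extraction and HPLC-MS/MS after 48 h chemical exposure (0.1% DMSO) of forskolin-primed (10 uM, 48 h) H295R cells. Same-well MTT viability; data fitted bidirectionally against DMSO.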

Assay [9] is described as follows: CEETOX_H295R_ANDR: CeeTox H295R High-throughput Steroidogenesis Assay for Androstenedione (ANDR) (AID 2283436).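 Also: human H295R adrenal cells exposed for 48 h with androstenedione measured in medium.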 The following applies: actives raise or lower the signal. The method, boiled down:
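48 h chemical exposure, H295R cells, DMEM/F12 + ITS+ and Nu-Serum. Medium androstenedione: MTBE extraction, C18 reverse-phase HPLC, ESI+ MS/MS. Fit bidirectional vs DMSO; MTT viability in same wells.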

Consider `CN(C)C(=S)SSC(=S)N(C)C`, for which the outcome in [1] and in assay [2] was inactive.

`CCNc1nc(Cl)nc(NCC)n1`: the call in [1], in assay [2], in [3], in [4], in assay [5] and in [6] was inactive. In addition, the compound was called inactive in assay [7] and in assay [8].

For `CCOC(=O)C(Cl)Cc1cc(-n2nc(C)n(C(F)F)c2=O)c(F)cc1Cl` (centres undefined), the call in [1], in [2], in [3], in assay [4], in assay [6] and in [7] was inactive. For the same compound, the AC50 was 50000 nM (active) in assay [5] and 17200 nM (active) in assay [8].

With `CCCC1COC(Cn2cncn2)(c2ccc(Cl)cc2Cl)O1` (centres undefined), the result in assay [1], in [2], in [3], in assay [4], in assay [5] and in [9] was inactive. In addition, the result in assay [8] was inactive. Moreover, the AC50 was 357 nM (active) in assay [6] and 323 nM (active) in assay [7].

Consider `CCOP(=S)(OCC)SCn1c(=O)oc2cc(Cl)ccc21`, for which the compound was called inactive in [1], in [3], in assay [5] and in assay [7]. Also, the results for the AC50 in [4], in [6] and in assay [8] were 5000 nM (active), 1140 nM (active) and 1360 nM (active), respectively.

Turning to `COP(=S)(OC)Oc1nc(Cl)c(Cl)cc1Cl`, the compound was classed as inactive in [1], in [2], in assay [6], in [7] and in [8].

For `Fc1ccc(Oc2ccnc3cc(Cl)cc(Cl)c23)cc1`, the compound was called inactive in [1] and in assay [2].

With `CC(C)Oc1cc(-n2nc(C(C)(C)C)oc2=O)c(Cl)cc1Cl`, the outcome in assay [1], in assay [2], in [3], in assay [5], in [9] and in [6] was inactive. Also, the compound was called inactive in assay [7] and in [8]. Also, the AC50 in assay [4] is 951 nM (active).

On to `CC1=C(C(=O)Nc2ccccc2)SCCO1`, for which the result in [1], in assay [2], in assay [3], in assay [4], in assay [5] and in assay [9] was inactive. In addition, the outcome in assay [6], in [7] and in [8] was inactive.

Turning to `C=CCC1=C(C)C(OC(=O)C2C(C=C(C)C)C2(C)C)CC1=O` (centres undefined), the outcome in [1], in assay [2], in assay [3], in assay [4], in assay [5] and in assay [6] was inactive. Further, the call in assay [7] and in [8] was inactive.

Turning to `CCOC(=O)CC(SP(=S)(OC)OC)C(=O)OCC` (centres undefined), the outcome in [1], in assay [2], in [3], in assay [4], in [9] and in assay [6] was inactive. Also, the call in assay [7] and in assay [8] was inactive. In addition, the AC50 in [5] is 25800 nM (active).

On to `Cc1cc(Cl)ccc1OCC(=O)O`, for which the call in [1], in assay [2], in [3], in assay [4], in assay [5] and in assay [9] was inactive. Moreover, the compound was called inactive in assay [6], in [7] and in assay [8].

For the compound `O=C(O)c1nc(Cl)ccc1Cl`, the outcome in assay [2] was inactive.

Regarding `N#CC(CCc1ccc(Cl)cc1)(Cn1cncn1)c1ccccc1` (centres undefined), the outcome in assay [1], in assay [2], in [3], in [4], in [9] and in assay [6] was inactive. The call in [8] was inactive. The AC50 is 360 nM (active) in assay [5] and 386 nM (active) in [7].

Take `CCOc1cc(Oc2ccc(C(F)(F)F)cc2Cl)ccc1[N+](=O)[O-]`: the result in assay [1], in assay [2], in assay [3], in assay [4], in assay [5] and in [6] was inactive. The compound was called inactive in [7] and in [8].

For `CCNc1nc(Cl)nc(NC(C)C)n1`, the compound was classed as inactive in [1], in [2], in assay [3], in assay [4], in assay [5] and in assay [6]. Moreover, the call in assay [7] and in assay [8] was inactive.

For `Cc1c(F)c(F)c(COC(=O)C2C(/C=C(\Cl)C(F)(F)F)C2(C)C)c(F)c1F` (centres undefined), the compound was classed as inactive in [1], in [2], in assay [3], in [4], in assay [5] and in assay [6]. The result in assay [7] and in assay [8] was inactive.

The term AC50 denotes the concentration at which the activity in the assay is half-maximal.
